Among the data in PubChem BioAssay (NCI) are growth values, retold here.

Compounds without any hit were thinned out: in the full panel of roughly 83,000, 20% have a hit.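 Values shown are percent growth following 48 h exposure of cells in 96-well plates to a single concentration of compound; below 10 was considered active.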 Values without a mark were called inactive. Active and inactive are the calls of the source.

Among the test systems are NCI-H23 lung; NCI-H226 lung; NCI-H322M lung; HOP-62 NSCLC; NCI-H460 lung; HOP-92 NSCLC; NCI-H522 lung; A549/ATCC NSCLC; 786-0 renal; COLO 205 colon.
What all share (test): NCI-60 one-dose screen, 48 h (100 = growth as untreated, 0 = no growth, -100 = all killed)
Details in all cases: 10 µM unless noted

Turning to `CCN1CCC2(CC1)NC(=O)c1c(c3ccc(Cl)c(Cl)c3n1C)C2C#N` (stereo not given), the growth in the test on NCI-H23 lung is 70%; in the test with NCI-H226 lung, 72%; in the test on NCI-H322M lung, 57%; with HOP-62 NSCLC, 62%; with NCI-H460 lung, 54.6%; with HOP-92 NSCLC it was 40.5%. Moreover, the growth is 61.5% with NCI-H522 lung, 52.1% with A549/ATCC NSCLC, 63.7% with 786-0 renal and -31.4% (active) in the test with COLO 205 colon.
With `O=C1c2ccccc2OC=C(c2ccccc2)N1CCCCNc1ccc(S(=O)(=O)Nc2ncccn2)cc1`, the growth in the test with NCI-H23 lung is 101%; with NCI-H226 lung it was 91.4%; in the test on NCI-H322M lung, 92.8%; in the test with HOP-62 NSCLC, 90.1%; with NCI-H460 lung, 103%; in the test on HOP-92 NSCLC, 75.8%. For the same compound, the growth in the test with NCI-H522 lung was 82.9%; in the test with A549/ATCC NSCLC it was 81.3%; with 786-0 renal, 90.6%; with COLO 205 colon, 114%.
Consider `CCOc1cc2ncc(C#N)c(Nc3ccc(OCc4cccc(F)c4)c(Cl)c3)c2cc1NC(=O)CC1CCSS1` (stereo not given), for which the growth in the test on NCI-H23 lung is 47.4%; in the test on NCI-H226 lung, 56.1%; in the test with NCI-H322M lung, 6.49% (active); in the test with HOP-62 NSCLC, 14.9%; in the test with NCI-H460 lung, -56.6% (active); with HOP-92 NSCLC it was 66.7%. For the same compound, the growth in the test on NCI-H522 lung is 58.2%; in the test with A549/ATCC NSCLC it was -69.7% (active); in the test on 786-0 renal it was 88.5%; with COLO 205 colon, 32.2%.
With `COc1cc2c(cc1-c1c(C)noc1C)ncc1nc(-c3ccccn3)n([C@H](C)COC(F)F)c12`, the growth with NCI-H23 lung is 61.1%; in the test on NCI-H226 lung, 57.8%; with NCI-H322M lung, 51.4%; in the test with HOP-62 NSCLC, 40.9%; in the test on NCI-H460 lung it was 57.7%; with HOP-92 NSCLC, 26.7%. Moreover, the growth in the test on NCI-H522 lung is 29.3%; in the test with A549/ATCC NSCLC, 39%; in the test on 786-0 renal, 50.4%; in the test on COLO 205 colon, 29.8%.
For `O=C1Nc2c(ccc(Cl)c2Cl)/C1=C\c1cc(C(F)(F)F)cc(C(F)(F)F)c1`, the growth in the test with NCI-H23 lung is 13.3%; in the test on NCI-H226 lung it was 24.5%; in the test on NCI-H322M lung it was 74.1%; in the test on HOP-62 NSCLC, 20.2%; in the test on NCI-H460 lung, -18% (active); in the test with HOP-92 NSCLC it was -22.6% (active). Besides, the growth with NCI-H522 lung was 22.3%; in the test on A549/ATCC NSCLC, 26%; in the test on 786-0 renal, -11.2% (active); in the test with COLO 205 colon, -74.9% (active).
For `Cc1ccc2oc(=O)cc(C3c4ccc([nH]4)C(c4cc(=O)oc5ccc(C)cc45)c4ccc([nH]4)C(c4cc(=O)oc5ccc(C)cc45)c4ccc([nH]4)C(c4cc(=O)oc5ccc(C)cc45)c4ccc3[nH]4)c2c1` (stereo not given), the growth was -53.2% (active) with NCI-H23 lung; -39.2% (active) with NCI-H226 lung; -10.2% (active) with NCI-H322M lung; -68.2% (active) with HOP-62 NSCLC; -66.4% (active) with NCI-H460 lung; -24.1% (active) in the test with HOP-92 NSCLC. Further, the growth with NCI-H522 lung is -63.5% (active); with A549/ATCC NSCLC, -24.6% (active); in the test with 786-0 renal, -58.9% (active); with COLO 205 colon, -80.6% (active).
Regarding `c1ccc(Cn2cc(-c3nc4ccccc4s3)c3cccnc32)cc1`, the growth in the test with NCI-H23 lung is 96.6%; in the test with NCI-H226 lung, 92.4%; with NCI-H322M lung, 101%; in the test with HOP-62 NSCLC, 96.1%; in the test on NCI-H460 lung it was 102%; in the test with HOP-92 NSCLC it was 98.3%. Further, the growth in the test on NCI-H522 lung was 87.9%; in the test with A549/ATCC NSCLC, 104%; in the test on 786-0 renal, 104%; with COLO 205 colon it was 118%.
For `N#CN1CCC[C@H]1C(=O)N1CCc2c(-c3[nH]nc4ncccc34)cccc21`, the growth in the test with NCI-H23 lung is 4.9% (active); in the test with NCI-H226 lung it was -29.1% (active); with NCI-H322M lung it was 20.6%; with HOP-62 NSCLC it was -10.1% (active); in the test on NCI-H460 lung it was 3.48% (active); in the test with HOP-92 NSCLC it was -21.6% (active). Further, the growth in the test on NCI-H522 lung was -51.7% (active); with A549/ATCC NSCLC, 3.83% (active); in the test with 786-0 renal, 9.59% (active); in the test with COLO 205 colon it was -77.5% (active).
For the compound `COc1cc2c(cc1O)CC[C@@H]1[C@@H]2CC[C@]2(C)[C@@H](NCCN(C)C)CC[C@@H]12`, the growth was -77.2% (active) in the test on NCI-H23 lung; -86.2% (active) in the test with NCI-H226 lung; -91.6% (active) in the test on NCI-H322M lung; -76.3% (active) with HOP-62 NSCLC; -84.7% (active) in the test with NCI-H460 lung; -81.7% (active) in the test on HOP-92 NSCLC. Besides, the growth was -94.3% (active) in the test on NCI-H522 lung, -81.6% (active) with A549/ATCC NSCLC, -84.3% (active) in the test on 786-0 renal and -71% (active) in the test on COLO 205 colon.
On to `COc1cc(/C=C/C(=O)c2ccc(O)c(CN3CCN(c4cc5c(cc4F)c(=O)c(C(=O)O)cn5C4CC4)CC3)c2)cc(OC)c1OC`, for which the growth was 42.8% in the test with NCI-H23 lung; 76.9% in the test on NCI-H226 lung; 30% in the test with NCI-H322M lung; 72.3% in the test with HOP-62 NSCLC; 34.8% with NCI-H460 lung; 81.2% in the test on HOP-92 NSCLC. Further, the growth with NCI-H522 lung was 27.6%; in the test with A549/ATCC NSCLC it was 43.1%; in the test on 786-0 renal, 49.8%; in the test with COLO 205 colon, 106%.
Take `CN1CCN=C1c1ccc(NC(=O)c2ccc(C(=O)Nc3ccc(C4=NCCN4C)cc3)cc2)cc1`: the growth in the test with NCI-H23 lung is 90.2%; with NCI-H226 lung, 98.6%; in the test with NCI-H322M lung, 92.2%; in the test on HOP-62 NSCLC, 97.8%; in the test on NCI-H460 lung, 91%; with HOP-92 NSCLC, 82.5%. Also, the growth in the test on NCI-H522 lung is 87%; in the test on A549/ATCC NSCLC, 101%; in the test on 786-0 renal, 101%; in the test with COLO 205 colon it was 99.6%.
For the compound `COc1ccc(S(=O)(=O)N2CCCCCC2)cc1NC(=O)c1[nH]c(C)c2c1CCCCC2=O`, the growth is 30.4% in the test on NCI-H23 lung; 45.5% with NCI-H226 lung; 35.8% in the test on NCI-H322M lung; 26.8% in the test on HOP-62 NSCLC; 42.2% in the test on NCI-H460 lung; 31.5% with HOP-92 NSCLC. In addition, the growth with NCI-H522 lung is 27.3%; in the test with A549/ATCC NSCLC it was 29.6%; in the test on 786-0 renal it was 34.9%; in the test with COLO 205 colon it was 26.8%.
With `Fc1ccc(CNc2cccc3[nH]c(C(F)(F)F)nc23)cc1`, the growth in the test on NCI-H23 lung was 99.1%; in the test with NCI-H226 lung, 93.1%; in the test on NCI-H322M lung, 104%; in the test on HOP-62 NSCLC, 80.3%; with NCI-H460 lung, 83%; in the test on HOP-92 NSCLC, -9.4% (active). Further, the growth in the test on NCI-H522 lung is 79.7%; with A549/ATCC NSCLC, 89.2%; in the test on 786-0 renal, 110%; in the test with COLO 205 colon it was 102%.
